The nature of assay [1]: Nuclear factor erythroid 2-related factor 2/antioxidant responsive element (Nrf2/ARE) small molecule agonists: qHTS cell viability counter screen in human keratinocytes (AID 1919968; active = well fitted curve in the direction sought with a large enough effect in the repeat runs; an effect the other way counts as inactive or inconclusive; note: nearly all actives have a fitted effect of over 55% in size). The method, boiled down: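 Seed 1,500 KeratinoSens cells per well, then incubate 5 h at 37 C/5% CO2. Add compounds in DMSO and incubate 23 h. Add CellTiter-Fluor, wait 1 h and read fluorescence.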
A general note: Quantitative high-throughput screening tests each substance at several concentrations.

A short description of assay [2]: Nuclear factor erythroid 2-related factor 2/antioxidant responsive element (Nrf2/ARE) small molecule agonists: luciferase reporter gene qHTS assay in human keratinocytes (AID 1919969). Note: nearly all actives have a fitted effect of over 35% in size. On the technique in general: A reporter such as luciferase makes a cellular process visible.
Assay [3] deals with KiSS-1 receptor (Homo sapiens) (UniProt Q969F8). Description: Human kisspeptin (KISS1R) small molecule agonists, calcium flux assay in KISS1R-HEK293 cells (AID 1920064; active = well fitted curve in the direction sought with a large enough effect in the repeat runs; an effect the other way counts as inactive or inconclusive). The essentials: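 Cells plated and incubated 18 h; dye added, 1 h at 37 C; compounds in DMSO pinned in; signal read at 480/540 nm every second for 3 min. Each compound tested at 15 concentrations in triplicate.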
A general note: Calcium assays in cells follow changes in intracellular calcium, usually with a dye or a luminescent sensor.

A short description of assay [4]: p53 small molecule agonists, cell-based qHTS assay with rat liver microsomes: qHTS cell viability counter screen (AID 1963580). Note: nearly all actives have a fitted effect of over 45% in size. The essentials: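 p53RE-bla HCT-116 cells (4,000/well) rested 5 h at 37 C, then given Tox21 compounds in DMSO with rat liver microsomes (0.5 mg/mL final) plus NADPH (0.5 mg/mL final) for 16 h at 37 C. Viability read by CellTiter-Glo luminescence after 30 min at room temperature.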

Assay [5] in a line: p53 small molecule agonists, cell-based qHTS assay: qHTS cell viability counter screen (AID 1963581). Note: nearly all actives have a fitted effect of over 45% in size. The essentials: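 Cells: HCT-116 with p53 response element-driven beta-lactamase. Treatment: 16 h, 37 C, compounds in DMSO. Read: CellTiter-Glo luminescence after 30 min RT.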
For assay [6], the target named is 5-hydroxytryptamine receptor 2A (Homo sapiens) (UniProt P28223). Description: 5-hydroxytryptamine receptor 2A (HTR2A) small molecule antagonists, cell-based qHTS assay (AID 1963586). Note: nearly all actives have a fitted effect of over 45% in size. The method, boiled down:
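Antagonist-mode intracellular calcium assay: DOI (4 nM) added after 5 min compound pre-incubation at room temperature to dye-loaded HTR2A-CHO cells. Fluorescence followed for 3 min, sampled every second.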

The target of assay [7] is Muscarinic acetylcholine receptor M1 (Homo sapiens) (UniProt P11229). The experiment in a line: Cholinergic receptor muscarinic 1 (CHRM1) small molecule antagonists, cell-based qHTS assay (AID 1963588). Note: nearly all actives have a fitted effect of over 40% in size. The method, boiled down:
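CHRM1-CHO calcium-flux assay, antagonist mode. Cells were seeded 18 h, dye-loaded 1 h at 37 C and given compound for 5 min at RT, then acetylcholine was added at 50nM. FDSS fluorescence was read 3 min; 15 concentrations, three runs.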

Assay [8] shares this target. Description: Cholinergic receptor muscarinic 1 (CHRM1) small molecule agonists, cell-based qHTS assay (AID 1963589). Note: nearly all actives have a fitted effect of over 35% in size. The method, boiled down:
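Agonist-mode qHTS in CHO cells stably carrying human muscarinic M1. Intracellular calcium is tracked by fluorescence every second after compound transfer; each compound runs at 15 concentrations in three independent runs.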

Assay [9] is described as follows: cAMP Responsive Elements (CRE) small molecule agonists, cell-based qHTS assay (AID 1963590). Note: potency is the fitted concentration of half-maximal effect. The method, boiled down:
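Agonist mode qHTS in CRE-bla HEK 293T cells: compounds dosed from DMSO for 3 h at 37 C/5% CO2, followed by LiveBLAzer B/G FRET substrate for 2 h at room temperature.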

Assay [10] in a line: cAMP Responsive Elements (CRE) small molecule antagonists, cell-based qHTS assay (AID 1963591; active = well fitted inhibition curve with a large enough effect in the signal ratio in the repeat runs, not every such curve was filed as active; the % refers to the signal ratio). The method, boiled down:
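Antagonist mode: test compounds are co-incubated with the adenylyl cyclase activator NKH477 (0.25 uM final) on CRE-bla HEK293T cells for 3 h at 37 °C, followed by LiveBLAzer substrate loading.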

Assay [11] has as its target D(2) dopamine receptor (Homo sapiens) (UniProt P14416). Description: Dopamine D2 receptor (DRD2) small molecule agonists, cell-based qHTS assay (AID 1963594). Note: nearly all actives have a fitted effect of over 35% in size. The essentials:
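HEK293 cells stably expressing DRD2 were cultured 24 h at 37 C, then given Ro20-1724 (0.1 mM final) and compounds for 10 min at room temperature. NKH477 (200nM) was then added for 30 min. cAMP was read by HTRF.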

For assay [12] the target is unchanged. Description: Dopamine D2 receptor (DRD2) small molecule antagonists, cell-based qHTS assay (AID 1963595; active = well fitted inhibition curve with a large enough effect in the signal ratio in the repeat runs, with a control signal flat; the % refers to the signal ratio; note: potency is the fitted concentration of half-maximal effect). The method, boiled down: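 Readout: HTRF cAMP, cAMP-d2 competing with cellular cAMP for anti-cAMP cryptate, read after 1 h. Cells: DRD2-HEK293. Conditions: 0.1 mM Ro20-1724, 12 nM quinpirole, 200 nM NKH477, 30 min RT.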
The nature of assay [13]: G protein-coupled receptor (GPCR) small molecule agonists, calcium flux assay: HEK293 wild type cell line counter screen (AID 1920065). The essentials:
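Counter-screen of the Tox21 10K library for non-specific calcium release: dye-loaded cells received compounds in DMSO and were monitored by kinetic fluorescence (480/540 nm, 3 min). Fifteen concentrations, run in triplicate.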

Assay [14] can be described thus: p53 small molecule agonists, cell-based qHTS assay with human liver microsomes (AID 1963577).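 Note: p53 response element beta-lactamase reporter cells with liver microsomes plus NADPH.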 The method, boiled down:
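16 h, 37 C exposure of p53RE-bla cells to compounds with human liver microsomes and NADPH (0.5 mg/mL final each); detection via LiveBLAzer mixture, 2 h dark at room temperature.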

Assay [15] can be described thus: p53 small molecule agonists, cell-based qHTS assay with rat liver microsomes (AID 1963578). The essentials:
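With rat liver microsomes and NADPH present (0.5 mg/mL final each), p53RE-bla cells are treated with compound for 16 h at 37 C. LiveBLAzer detection mixture is then applied for 2 h at room temperature in the dark.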

Assay [16] can be described thus: p53 small molecule agonists, cell-based qHTS assay with human liver microsomes: qHTS cell viability counter screen (AID 1963579). Note: nearly all actives have a fitted effect of over 45% in size. The method, boiled down: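 In this multiplexed counter screen, the reporter plates were subsequently treated with CellTiter-Glo so that cell viability, reflected by luminescence, could be recorded for p53RE-bla cells dosed 16 h with compounds under microsomal activation (HLM and NADPH).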

Assay [17] is described as follows: p53 small molecule agonists, cell-based qHTS assay (AID 1963582; active = well fitted activation curve with a large enough effect in the signal ratio in the repeat runs, not every such curve was filed as active; the % refers to the signal ratio). The method, boiled down: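 Quantitative HTS in p53RE-bla cells: after a 5 h settling period, compounds delivered in DMSO were left on cells for 16 h at 37 C, and reporter induction was measured as fluorescence following 2 h substrate loading.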
For assay [18], the target named is 5-hydroxytryptamine receptor 2A (Homo sapiens) (UniProt P28223). Description: 5-hydroxytryptamine receptor 2A (HTR2A) small molecule agonists, cell-based qHTS assay (AID 1963587). Note: nearly all actives have a fitted effect of over 30% in size. The method, boiled down:
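HTR2A-CHO cells, plated 18 h at 37 C/5% CO2, dye-loaded 1 h at 37 C; compounds in DMSO added by pin tool (agonist mode). Intracellular calcium flux read as kinetic fluorescence on FDSS over 2 min at 1 s intervals.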

Assay [19] deals with Beta-2 adrenergic receptor (Homo sapiens) (UniProt P07550). The experiment in a line: Adrenergic beta2 receptor (ADRB2) small molecule antagonists, cell-based qHTS assay (AID 1963592). Note: series mostly up to about 92 µM; nearly all actives have a fitted effect of over 50% in size. The method, boiled down:
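Cells (CHO, stable ADRB2 overexpression) incubated 18-20hr at 37C; compounds added from DMSO; agonist mix (1nM isoproterenol, 100uM IBMX, 25uM Ro-20-1724) added; 0.5hr RT; d2-cAMP and anti-cAMP-cryptate added; 1hr RT; 665/615 nm read.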

For assay [20] the target is unchanged. The experiment in a line: Adrenergic beta2 receptor (ADRB2) small molecule agonists, cell-based qHTS assay (AID 1963593).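 For activation: CHO cells stably overexpressing human ADRB2.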 Note: potency is the fitted concentration of half-maximal effect. The essentials: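 CHO cells stably over-expressing ADRB2 were plated overnight at 37C, then dosed with compounds plus a stimulation mix containing 100uM IBMX and 25uM Ro-20-1724 for 0.5hr at room temperature. cAMP was measured by HTRF competition, 1hr.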

“And” between values parts separate entries of the source, which are not always exact repeats. Identical values can stand only once. Inconclusive results are not listed. The source made the active and inactive calls. Unless noted, calls come from the whole dose curve.

Chain of Beta-2 adrenergic receptor (Homo sapiens) (P07550 whole entry, looked up): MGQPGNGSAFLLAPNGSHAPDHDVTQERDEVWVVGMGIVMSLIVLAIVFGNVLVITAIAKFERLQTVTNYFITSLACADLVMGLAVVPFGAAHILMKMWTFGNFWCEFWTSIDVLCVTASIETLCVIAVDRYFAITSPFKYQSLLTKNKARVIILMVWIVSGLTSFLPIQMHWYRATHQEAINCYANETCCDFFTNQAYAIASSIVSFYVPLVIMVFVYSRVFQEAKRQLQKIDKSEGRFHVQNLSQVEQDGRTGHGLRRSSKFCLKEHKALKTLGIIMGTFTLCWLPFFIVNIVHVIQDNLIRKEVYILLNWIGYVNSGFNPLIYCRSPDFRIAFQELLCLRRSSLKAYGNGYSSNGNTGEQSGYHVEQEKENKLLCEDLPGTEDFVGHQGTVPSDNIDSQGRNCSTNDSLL
Chain of D(2) dopamine receptor (Homo sapiens) (P14416 whole entry, looked up): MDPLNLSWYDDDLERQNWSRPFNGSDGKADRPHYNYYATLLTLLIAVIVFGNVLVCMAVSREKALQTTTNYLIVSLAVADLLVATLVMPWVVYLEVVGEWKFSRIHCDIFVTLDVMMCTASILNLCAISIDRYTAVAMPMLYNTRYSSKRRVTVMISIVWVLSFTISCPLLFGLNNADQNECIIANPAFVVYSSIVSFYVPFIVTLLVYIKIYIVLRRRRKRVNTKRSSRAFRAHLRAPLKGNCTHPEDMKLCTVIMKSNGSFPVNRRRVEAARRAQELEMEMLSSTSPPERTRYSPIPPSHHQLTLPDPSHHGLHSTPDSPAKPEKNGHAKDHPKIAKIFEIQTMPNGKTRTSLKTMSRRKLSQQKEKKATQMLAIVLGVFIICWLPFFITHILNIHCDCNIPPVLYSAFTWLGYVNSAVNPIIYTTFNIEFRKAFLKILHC
Chain of 5-hydroxytryptamine receptor 2A (Homo sapiens) (P28223 whole entry, looked up): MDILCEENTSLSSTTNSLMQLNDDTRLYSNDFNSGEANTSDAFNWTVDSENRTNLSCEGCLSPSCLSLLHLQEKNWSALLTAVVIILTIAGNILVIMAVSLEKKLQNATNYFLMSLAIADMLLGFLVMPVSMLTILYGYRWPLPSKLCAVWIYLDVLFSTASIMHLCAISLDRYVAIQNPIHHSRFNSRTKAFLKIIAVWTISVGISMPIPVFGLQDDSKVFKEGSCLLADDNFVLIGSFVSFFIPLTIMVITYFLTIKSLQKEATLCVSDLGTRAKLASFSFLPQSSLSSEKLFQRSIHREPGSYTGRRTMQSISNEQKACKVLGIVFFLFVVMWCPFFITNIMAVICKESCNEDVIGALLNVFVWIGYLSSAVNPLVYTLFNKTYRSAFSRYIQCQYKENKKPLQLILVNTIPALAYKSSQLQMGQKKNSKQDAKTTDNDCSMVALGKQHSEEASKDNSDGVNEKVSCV
Chain of KiSS-1 receptor (Homo sapiens) (Q969F8 whole entry, looked up): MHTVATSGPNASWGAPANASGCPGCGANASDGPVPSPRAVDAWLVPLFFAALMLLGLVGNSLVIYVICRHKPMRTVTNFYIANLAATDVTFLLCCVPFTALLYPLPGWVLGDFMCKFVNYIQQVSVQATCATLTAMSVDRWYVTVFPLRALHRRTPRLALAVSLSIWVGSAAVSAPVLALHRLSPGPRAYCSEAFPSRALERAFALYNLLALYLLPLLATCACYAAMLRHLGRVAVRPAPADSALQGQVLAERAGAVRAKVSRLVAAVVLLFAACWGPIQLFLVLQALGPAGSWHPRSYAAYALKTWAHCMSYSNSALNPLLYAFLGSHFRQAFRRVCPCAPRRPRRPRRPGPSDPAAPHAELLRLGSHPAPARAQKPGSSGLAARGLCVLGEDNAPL
Chain of Muscarinic acetylcholine receptor M1 (Homo sapiens) (P11229 whole entry, looked up): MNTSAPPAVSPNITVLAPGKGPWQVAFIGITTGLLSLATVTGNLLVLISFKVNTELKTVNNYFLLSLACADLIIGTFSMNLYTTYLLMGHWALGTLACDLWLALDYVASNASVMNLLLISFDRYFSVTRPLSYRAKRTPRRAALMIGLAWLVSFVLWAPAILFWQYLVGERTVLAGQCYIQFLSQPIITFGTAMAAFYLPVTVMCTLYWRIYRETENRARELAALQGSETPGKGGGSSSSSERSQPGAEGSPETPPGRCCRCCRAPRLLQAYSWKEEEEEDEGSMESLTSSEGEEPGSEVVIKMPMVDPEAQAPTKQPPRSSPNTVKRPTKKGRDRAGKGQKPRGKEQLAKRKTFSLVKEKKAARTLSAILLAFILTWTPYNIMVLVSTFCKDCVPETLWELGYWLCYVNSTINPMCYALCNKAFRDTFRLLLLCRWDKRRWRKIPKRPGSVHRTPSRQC

For `CCCCCC1=CCCC1=O`, the Potency entry in assay [1], in assay [2], in assay [3], in assay [4], in assay [5] and in [6] was “inactive” in each case. The Potency entry in [7], in assay [8], in [9], in [10], in assay [11] and in assay [12] was “inactive” each time.

Regarding `O=C1CCCCCN1`, the Potency entry in assay [1], in assay [3], in assay [13], in assay [14], in assay [15] and in [16] was “inactive” throughout. For the same molecule, the Potency result in assay [4], in assay [5], in assay [17], in [6], in assay [18] and in assay [7] was “inactive” throughout. For the same molecule, the Potency entry in [8], in assay [9], in assay [10], in [19], in [11] and in assay [12] was “inactive” throughout.

As for `c1ccc2n[nH]nc2c1`, the Potency result in [1], in assay [2], in [14], in [15], in assay [16] and in assay [4] was “inactive” each time. Besides, the Potency result in [5], in assay [17], in assay [6], in [18], in [7] and in assay [8] was “inactive” throughout. Besides, the Potency entry in assay [9], in assay [10], in assay [19], in assay [20], in [11] and in assay [12] was “inactive” throughout.

Regarding `CNC[C@H](O)c1cccc(O)c1`, the Potency entry in assay [1], in assay [3], in assay [13], in assay [14], in assay [15] and in [16] was “inactive” in each case. Moreover, the Potency result in [4], in assay [5], in assay [17], in assay [6], in assay [18] and in assay [7] was “inactive” in each case. For the same molecule, the Potency result in assay [8], in [10], in [19] and in assay [11] was “inactive” each time. Besides, in assay [12], the Potency was 61.1 µM (active) and 29.8 µM (active).

As to `O=C(c1ccccc1)c1ccc(O)c(O)c1O`, the Potency result in assay [1], in assay [2], in [13], in assay [14], in assay [15] and in assay [16] was “inactive” each time. The Potency entry in [5], in assay [18], in assay [7], in [8], in [9] and in assay [10] was “inactive” each time. In addition, the Potency entry in assay [19], in assay [20] and in assay [12] was “inactive” in each case.

Regarding `CCNC(=S)NCC`, the Potency entry in assay [1], in assay [3], in assay [13], in assay [14], in assay [15] and in assay [16] was “inactive” in each case. Moreover, the Potency result in assay [4], in assay [5], in assay [17], in assay [6], in assay [18] and in assay [7] was “inactive” throughout. The Potency result in assay [8], in assay [9], in assay [10], in assay [19], in assay [11] and in [12] was “inactive” each time.

Regarding `C=C[C@@]1(C)CC(=O)[C@]2(O)[C@@]3(C)[C@@H](O)CCC(C)(C)[C@@H]3[C@H](O)[C@H](OC(C)=O)[C@@]2(C)O1`, the Potency result in [1], in assay [2], in assay [3], in assay [13], in assay [16] and in assay [4] was “inactive” throughout. Besides, the Potency result in [5], in assay [17], in [18], in assay [8] and in [11] was “inactive” throughout. Further, the Potency was 243 nM (active) and 298 nM (active) in [9]; 119 nM (active) in assay [20]; 30.6 nM (active) and 944 nM (active) in [12].

The values are drawn from PubChem BioAssay (Tox21).
